This is an account of results in PubChem BioAssay (NCATS).

The target of assay [1] is Estrogen receptor (Homo sapiens) (UniProt P03372). Briefly: qHTS assay for small molecule antagonists of estrogen receptor alpha signaling (AID 588513; active = well fitted curve in the direction sought with a large enough effect in the signal ratio, with a control signal flat, not every such curve was filed as active; the % refers to the signal ratio; note: % is set by controls: 0 for no effect and ±100 for the full control effect). A digest of the protocol: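 Fluorescence from CCF4 substrate after 2 h at room temperature gave reporter activity; cells had been exposed to compound and 0.5nM 17-beta-estradiol for 18 h at 37 C. Hill-equation fitting yielded IC50 and maximal response.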
Estrogen receptor (Homo sapiens), sequence (P03372 whole entry, looked up): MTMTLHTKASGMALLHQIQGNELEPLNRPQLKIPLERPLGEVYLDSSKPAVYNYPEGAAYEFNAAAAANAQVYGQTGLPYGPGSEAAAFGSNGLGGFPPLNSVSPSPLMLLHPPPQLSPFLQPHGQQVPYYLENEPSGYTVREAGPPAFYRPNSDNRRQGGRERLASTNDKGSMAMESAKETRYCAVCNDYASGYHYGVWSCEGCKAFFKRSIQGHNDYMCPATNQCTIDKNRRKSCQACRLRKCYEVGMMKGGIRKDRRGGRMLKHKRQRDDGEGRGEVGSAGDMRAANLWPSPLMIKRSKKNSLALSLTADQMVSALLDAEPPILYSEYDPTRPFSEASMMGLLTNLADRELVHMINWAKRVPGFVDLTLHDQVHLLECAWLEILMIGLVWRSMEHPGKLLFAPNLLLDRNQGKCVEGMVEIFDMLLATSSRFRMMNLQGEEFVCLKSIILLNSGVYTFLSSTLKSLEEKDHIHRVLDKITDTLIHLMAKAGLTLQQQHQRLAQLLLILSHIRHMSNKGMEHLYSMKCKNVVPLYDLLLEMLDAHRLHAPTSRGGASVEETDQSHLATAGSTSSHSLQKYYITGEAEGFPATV
For orientation: qHTS replaces the single test concentration by a dilution series.

For assay [2] the target is unchanged. Briefly: qHTS assay for small molecule agonists of estrogen receptor alpha signaling (AID 588514; calls by dose curve;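 note: 0% = vehicle only and 100% = reference agonist; nearly all actives have a fitted effect of over 70% in size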). A digest of the protocol:
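Fluorescence from CCF4 cleavage reports ER-alpha-driven beta-lactamase expression in HEK 293 cells treated 18 hrs at 37 C. Data normalized to 17-beta-estradiol (20 nM) and DMSO, fitted to Hill equation.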

Assay [3] deals with Glucocorticoid receptor (Homo sapiens) (UniProt P04150). Briefly: qHTS assay for small molecule agonists of glucocorticoid receptor signaling (AID 588532; active = well fitted curve in the direction sought with a large enough effect in the signal ratio, with a control signal flat; the % refers to the signal ratio;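 note: 100% = dexamethasone at 0.1 µM and 0% = DMSO only wells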). The conditions noted are these: HeLa MMTV-bla, beta-lactamase ratio, agonist, 18 h; stronger effect = higher value; percent of dexamethasone control, DMSO zero. A digest of the protocol: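 MMTV-bla HeLa, beta-lactamase reporter; medium with 1% charcoal/dextran-stripped FBS; cpds up to 92 uM, 18 h, 37 C; CCF4 readout 460/530 nm; Hill fit → EC50, efficacy vs 0.1 uM dexamethasone = 100%.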
Glucocorticoid receptor (Homo sapiens), sequence (P04150 whole entry, looked up): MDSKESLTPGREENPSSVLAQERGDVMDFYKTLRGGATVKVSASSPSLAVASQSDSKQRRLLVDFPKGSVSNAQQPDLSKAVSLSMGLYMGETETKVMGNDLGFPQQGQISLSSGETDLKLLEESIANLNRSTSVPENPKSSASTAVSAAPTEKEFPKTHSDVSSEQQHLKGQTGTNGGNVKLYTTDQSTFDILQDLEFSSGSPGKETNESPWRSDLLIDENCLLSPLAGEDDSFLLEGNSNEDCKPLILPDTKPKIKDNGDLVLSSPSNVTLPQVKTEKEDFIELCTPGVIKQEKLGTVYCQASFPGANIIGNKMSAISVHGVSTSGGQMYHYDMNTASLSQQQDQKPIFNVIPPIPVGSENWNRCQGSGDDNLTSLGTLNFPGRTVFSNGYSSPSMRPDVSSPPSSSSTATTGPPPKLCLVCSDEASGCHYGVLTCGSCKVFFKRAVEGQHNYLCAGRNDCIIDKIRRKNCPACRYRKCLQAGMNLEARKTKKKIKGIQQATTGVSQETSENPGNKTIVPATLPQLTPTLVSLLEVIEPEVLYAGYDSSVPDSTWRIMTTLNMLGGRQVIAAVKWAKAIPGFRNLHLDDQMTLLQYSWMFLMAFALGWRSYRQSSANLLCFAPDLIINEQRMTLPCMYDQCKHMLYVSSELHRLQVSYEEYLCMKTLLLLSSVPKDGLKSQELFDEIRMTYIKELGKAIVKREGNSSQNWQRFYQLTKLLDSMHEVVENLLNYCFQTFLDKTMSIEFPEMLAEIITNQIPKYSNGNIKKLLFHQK

The target in assay [4] is Peroxisome proliferator-activated receptor gamma (Homo sapiens) (UniProt P37231). Briefly: qHTS assay for small molecule agonists of peroxisome proliferator-activated receptor gamma signaling (AID 588536; active = well fitted curve in the direction sought with a large enough effect in the signal ratio, with a control signal flat, not every such curve was filed as active; the % refers to the signal ratio;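 note: 0% = DMSO basal wells and 100% = rosiglitazone at 2 µM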). A digest of the protocol:
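Cells were plated and held 6–6.5 h at 37 C, then compounds were added as a titration series. After a further 16 h, CCF4 dye was loaded for 2 h at room temperature and emission at 460/530 nm recorded.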

Assay [5] in a line: qHTS assay for small molecule agonists of retinoid X receptor alpha signaling (AID 588544). The conditions noted are these: HEK293T RXRa-UAS-bla, beta-lactamase reporter, 18 h; 530 nm emission.
Assay [6] deals with Thyroid hormone receptor beta (Homo sapiens) (UniProt P10828). Briefly: qHTS assay for small molecule agonists of thyroid hormone receptor beta signaling (AID 588545; calls by dose curve;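 note: 0% = DMSO only and 100% = 10 nM T3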). A digest of the protocol:
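Efficacy and EC50 values derive from Hill fits of qHTS titration data, normalized to 10 nM T3 and DMSO-only wells. HEK 293 reporter cells were stimulated for 18 hrs at 37 C, with beta-lactamase activity measured by CCF4 fluorescence.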

Assay [7] in a line: qHTS assay for small molecule antagonists of retinoid X receptor alpha signaling (AID 588546; active = well fitted inhibition curve with a large enough effect in the signal ratio, with a control signal flat, not every such curve was filed as active; the % refers to the signal ratio;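 note: cells stimulated with 9-cis-retinoic acid as agonist; % is set by controls: 0 for no effect and ±100 for the full control effect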). To be noted: HEK293T RXRa-UAS-bla, beta-lactamase ratio, antagonist mode; measured here: W530 green channel, cytotoxicity proxy. A digest of the protocol: (§1)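 Beta-lactamase reporter inhibition, read as CCF4 fluorescence ratio (ex 405, em 460/530 nm) after 2 h at RT. HEK293T UAS-bla cells, 2500/well, were stimulated with 9-cis-RA at 500 or 100 nM final alongside test compound for 18 h at 37 C.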

The target of assay [8] is Retinoic acid receptor RXR-alpha (Homo sapiens) (UniProt P19793). The assay is described as above. To be noted: HEK293T RXRa-UAS-bla, beta-lactamase ratio, antagonist mode. A digest of the protocol: as §1
Retinoic acid receptor RXR-alpha (Homo sapiens), sequence (P19793 whole entry, looked up): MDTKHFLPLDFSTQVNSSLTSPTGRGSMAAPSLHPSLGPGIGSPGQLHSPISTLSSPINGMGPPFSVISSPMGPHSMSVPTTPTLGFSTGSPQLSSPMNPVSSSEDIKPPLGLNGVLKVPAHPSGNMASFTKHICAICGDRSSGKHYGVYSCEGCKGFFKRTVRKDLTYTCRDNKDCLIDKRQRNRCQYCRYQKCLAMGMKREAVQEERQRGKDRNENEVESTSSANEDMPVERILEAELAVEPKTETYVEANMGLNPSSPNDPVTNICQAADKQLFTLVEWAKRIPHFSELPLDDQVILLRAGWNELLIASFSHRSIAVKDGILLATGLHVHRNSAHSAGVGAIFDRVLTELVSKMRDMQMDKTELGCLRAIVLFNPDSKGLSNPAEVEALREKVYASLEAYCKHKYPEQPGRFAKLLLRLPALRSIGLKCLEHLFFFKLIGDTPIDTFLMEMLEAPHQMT
For assay [9], the target named is Thyroid hormone receptor beta (Homo sapiens) (UniProt P10828). Briefly: qHTS assay for small molecule antagonists of thyroid hormone receptor beta signaling (AID 588547; active = well fitted inhibition curve with a large enough effect in the signal ratio, with a control signal flat, not every such curve was filed as active; the % refers to the signal ratio;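 note: cells stimulated with 0.4 nM T3 agonist during compound exposure; series mostly up to about 77 µM; % is set by controls: 0 for no effect and ±100 for the full control effect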). The conditions noted are these: TR-UAS-bla HEK293, beta-lactamase ratio, antagonist mode, 18 h. A digest of the protocol: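 TR-UAS-bla GripTite HEK293 cells in 2% charcoal/dextran FBS medium were preincubated 4 h at 37 C, given compound (0.59 nM to 92 uM) plus 0.4 nM T3 (final) for 18 h, then CCF4 for 2 h at RT; Hill fit gave IC50.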
Thyroid hormone receptor beta (Homo sapiens), sequence (P10828 whole entry, looked up): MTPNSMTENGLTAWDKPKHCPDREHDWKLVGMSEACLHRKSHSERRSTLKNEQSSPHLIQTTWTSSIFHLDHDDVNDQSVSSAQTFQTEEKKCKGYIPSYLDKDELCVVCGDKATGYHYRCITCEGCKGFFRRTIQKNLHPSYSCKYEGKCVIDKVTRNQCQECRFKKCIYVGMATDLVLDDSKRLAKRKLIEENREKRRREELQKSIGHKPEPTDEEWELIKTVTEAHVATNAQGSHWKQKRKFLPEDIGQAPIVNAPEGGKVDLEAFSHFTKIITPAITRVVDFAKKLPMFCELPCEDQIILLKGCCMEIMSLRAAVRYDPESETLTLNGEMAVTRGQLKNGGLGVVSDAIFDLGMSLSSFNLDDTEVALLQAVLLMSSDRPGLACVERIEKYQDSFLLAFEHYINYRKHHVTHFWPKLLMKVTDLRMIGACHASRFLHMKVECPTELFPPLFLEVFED

A short description of assay [10]: qHTS assay for small molecule activators of the p53 signaling pathway (AID 651743; active = well fitted activation curve with a large enough effect in the signal ratio, not every such curve was filed as active; the % refers to the signal ratio; note: series mostly up to about 92 µM; % of control where 0% means no effect). To be noted: HCT-116 p53RE-bla, beta-lactamase FRET ratio, 16 h; activation: stronger effect = higher value. A digest of the protocol:
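Here HCT-116 cells with an integrated p53-responsive beta-lactamase gene were incubated with compounds (16 hours, 37 C) after a 5-hour plating period; beta-lactamase activity was detected as fluorescence intensity via B/G FRET substrate.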

Assay [11] is described as follows: qHTS assay for environmental chemicals that activate the Aryl hydrocarbon Receptor (AhR) signaling pathway (AID 651777). Note: % of control where 0% means no effect; nearly all actives have a fitted effect of over 15% in size. The conditions noted are these: 1A2-DRE human hepatoma cells, luciferase, 24 h; activation: stronger effect = higher value. A digest of the protocol:
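Stable CYP1A2 promoter/DRE-luciferase human hepatoma line treated 24 hr; One-Glo luminescence, 30 min RT.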

Assay [12] addresses Peroxisome proliferator-activated receptor alpha (Homo sapiens) (UniProt Q07869). Briefly: qHTS assay for small molecule agonists of the peroxisome proliferator-activated receptor alpha (PPARalpha) signaling pathway (AID 651778). Note: % of control where 0% means no effect. To be noted: PathHunter PPARalpha complementation, chemiluminescence, 6 h; max response: stronger effect = higher value. A digest of the protocol: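 Cells plated at 2,000/well and held overnight at 37 C, 5% CO2, then compound added by pin tool for 6 hr; after PathHunter detection reagent and 60 min at room temperature, chemiluminescence from enzyme complementation was read.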

Assay [13] in a line: qHTS assay for small molecule agonists of the antioxidant response element (ARE) signaling pathway measured by Nrf2-dependant transcriptional activity (AID 720636; active = well fitted curve in the direction sought with a large enough effect in the repeat runs; an effect the other way counts as inactive or inconclusive;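 note: HepG2 cells with an ARE-driven luciferase reporter; % of control where 0% means no effect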). A digest of the protocol:
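Reporter gene assay, HepG2 ARE-luc: 16 hr compound, 37 C, 5% CO2; read-out luciferase luminescence.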

Assay [14] in a line: qHTS assay for small molecule agonists of the antioxidant response element (ARE) signaling pathway measured by Nrf2-dependant transcriptional activity - cell viability counter screen (AID 720653; active = well fitted curve in the direction sought with a large enough effect in the repeat runs; an effect the other way counts as inactive or inconclusive; note: % is set by controls: 0 for no effect and ±100 for the full control effect). To be noted: ARE-bla HepG2 viability, CellTiter-Glo ATP luminescence, 16 h; max response: stronger effect = lower value. A digest of the protocol: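 ARE-bla HepG2 cells (2,000/well) rested 5 hrs at 37C/5% CO2, then exposed to compounds in DMSO for 16 hrs. Viability was read in the same wells as intracellular ATP by luminescence, 30 min at room temperature after reagent addition.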

The nature of assay [15]: qHTS assay for cell viability of HEK293 cells (AID 743288). Note: % is set by controls: 0 for no effect and ±100 for the full control effect; nearly all actives have a fitted effect of over 50% in size. The conditions noted are these: ATP luminescence (CellTiter-Glo), 18 h; max response: stronger effect = lower value. A digest of the protocol:
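Viable-cell counts were inferred from luciferase-based ATP content in HEK293 cells seeded at 2,000/well, pre-incubated ≥5 h, then dosed with DMSO-solubilised compounds for 18 h at 37 C.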

Assay [16] is described as follows: qHTS assay for cell viability of the p53RE-bla HCT-116 cell line (AID 743292). Note: % is set by controls: 0 for no effect and ±100 for the full control effect; nearly all actives have a fitted effect of over 55% in size. A digest of the protocol:
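Readout: CellTiter-Glo luminescence after 30 min RT. Treatment: compounds in DMSO, 16 h, 37 C. Cells: CellSensor p53RE-bla HCT-116, 4,000/well, preincubated 5 h.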

Assay [17] deals with Nuclear receptor subfamily 1 group I member 2 (Rattus norvegicus) (UniProt Q9R1A7). Briefly: qHTS assay for small molecule activators of the rat pregnane X receptor (rPXR) signaling pathway (AID 651751; call rule not given here; note: 0% is about no effect). The conditions noted are these: rPXR reporter cells, luciferase (One-Glo), 24 h.
Nuclear receptor subfamily 1 group I member 2 (Rattus norvegicus), sequence (Q9R1A7 whole entry, looked up): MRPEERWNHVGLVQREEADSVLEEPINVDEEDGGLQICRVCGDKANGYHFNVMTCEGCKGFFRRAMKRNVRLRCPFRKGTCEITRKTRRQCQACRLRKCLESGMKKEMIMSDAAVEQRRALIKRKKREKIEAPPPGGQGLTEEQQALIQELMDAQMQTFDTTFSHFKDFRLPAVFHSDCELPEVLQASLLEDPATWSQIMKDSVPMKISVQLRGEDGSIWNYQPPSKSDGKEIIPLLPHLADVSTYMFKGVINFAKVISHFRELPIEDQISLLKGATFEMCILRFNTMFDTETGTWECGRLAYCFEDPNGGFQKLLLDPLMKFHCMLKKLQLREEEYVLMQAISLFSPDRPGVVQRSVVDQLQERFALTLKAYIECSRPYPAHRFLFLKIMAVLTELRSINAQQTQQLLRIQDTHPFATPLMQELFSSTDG
Assay [18] in a line: qHTS assay for small molecule activators of the human pregnane X receptor (PXR) signaling pathway (AID 720659; call rule not given here; note: 0% is about no effect).
Assay [19] in a line: qHTS assay for small molecule antagonists of peroxisome proliferator-activated receptor delta signaling (AID 588535; active = well fitted inhibition curve with a large enough effect in the signal ratio, with a control signal flat, not every such curve was filed as active; the % refers to the signal ratio;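 for max response: cells co-treated with a PPAR-delta agonist as stimulator during compound exposure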). To be noted: HEK293T PPARd-UAS-bla, beta-lactamase FRET ratio, 18 h; 460 nm channel. A digest of the protocol:
(§2)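 Compounds tested in titration on PPAR-delta-UAS-bla HEK293T cells grown in charcoal/dextran-stripped serum (2%); beta-lactamase activity read via CCF4 emission at 460 and 530 nm.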

Assay [20] deals with Peroxisome proliferator-activated receptor delta (Homo sapiens) (UniProt Q03181). The description is as above. A digest of the protocol: as §2
Peroxisome proliferator-activated receptor delta (Homo sapiens), sequence (Q03181 whole entry, looked up): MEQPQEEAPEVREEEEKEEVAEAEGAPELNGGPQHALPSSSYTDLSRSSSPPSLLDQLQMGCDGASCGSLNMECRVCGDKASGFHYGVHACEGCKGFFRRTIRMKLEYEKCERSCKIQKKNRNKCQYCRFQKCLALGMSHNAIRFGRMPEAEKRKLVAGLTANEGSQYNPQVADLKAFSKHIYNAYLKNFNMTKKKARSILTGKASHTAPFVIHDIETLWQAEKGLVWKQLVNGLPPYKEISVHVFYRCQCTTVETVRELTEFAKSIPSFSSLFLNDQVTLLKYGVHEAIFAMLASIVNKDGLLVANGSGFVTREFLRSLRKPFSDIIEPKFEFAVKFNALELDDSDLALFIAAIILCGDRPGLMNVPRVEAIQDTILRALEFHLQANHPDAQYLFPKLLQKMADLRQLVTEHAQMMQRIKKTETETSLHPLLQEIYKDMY

Results filed as inconclusive are left out. The source made the active and inactive calls. Unless noted, calls come from the whole dose curve; as a rule, active = well fitted curve in the direction sought with a large enough effect; inconclusive = small, poorly fitted or top-dose-only effect, or another doubt; inactive = no such curve, though single readings can be large; an effect the other way counts as inactive or inconclusive.

Peroxisome proliferator-activated receptor alpha (Homo sapiens), sequence (Q07869 whole entry, looked up): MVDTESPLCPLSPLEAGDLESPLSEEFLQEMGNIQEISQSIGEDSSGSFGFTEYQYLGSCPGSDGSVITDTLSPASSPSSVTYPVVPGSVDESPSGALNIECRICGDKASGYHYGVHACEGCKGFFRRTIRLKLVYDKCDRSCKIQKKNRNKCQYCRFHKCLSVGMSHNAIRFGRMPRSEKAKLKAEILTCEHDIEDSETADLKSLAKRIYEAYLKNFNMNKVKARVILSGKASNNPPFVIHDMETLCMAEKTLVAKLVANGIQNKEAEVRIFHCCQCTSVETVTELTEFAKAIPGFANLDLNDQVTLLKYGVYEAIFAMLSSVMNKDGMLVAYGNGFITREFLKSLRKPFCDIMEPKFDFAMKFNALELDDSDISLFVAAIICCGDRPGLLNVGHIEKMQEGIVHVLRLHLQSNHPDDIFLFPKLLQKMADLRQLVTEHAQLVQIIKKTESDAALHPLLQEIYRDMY
Peroxisome proliferator-activated receptor gamma (Homo sapiens), sequence (P37231 whole entry, looked up): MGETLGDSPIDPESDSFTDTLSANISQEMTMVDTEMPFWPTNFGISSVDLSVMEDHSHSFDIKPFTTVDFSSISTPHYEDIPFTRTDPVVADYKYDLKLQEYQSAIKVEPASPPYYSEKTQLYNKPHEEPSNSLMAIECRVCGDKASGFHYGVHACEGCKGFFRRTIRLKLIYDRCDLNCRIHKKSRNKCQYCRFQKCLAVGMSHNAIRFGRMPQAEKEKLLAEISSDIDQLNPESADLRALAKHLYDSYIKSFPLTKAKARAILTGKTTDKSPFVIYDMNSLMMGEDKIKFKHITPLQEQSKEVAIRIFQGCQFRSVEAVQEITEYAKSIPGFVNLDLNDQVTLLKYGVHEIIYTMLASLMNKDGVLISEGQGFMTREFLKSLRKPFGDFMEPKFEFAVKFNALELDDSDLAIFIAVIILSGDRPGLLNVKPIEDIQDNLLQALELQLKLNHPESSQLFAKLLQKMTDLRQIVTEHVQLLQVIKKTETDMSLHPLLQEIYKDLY

For the compound `Cn1c(=O)[nH]c(=O)n(C2CCCCC2)c1=O`, the Potency result in [1], in [2], in assay [6], in [13] and in [16] was “inactive” each time. Further, the results for the activation in assay [3], in assay [10] and in assay [11] were 12.5% (inactive), -1.53% (inactive) and -1.1% (inactive), respectively. In addition, the call in assay [4] and in assay [18] was inactive. Also, the max response in assay [5] was -3.38%; in assay [7] it was -9.26%; in assay [8], 5.47% (inactive); in assay [12], -0.628% (inactive); in assay [14], -9.94% (inactive); in assay [15], -7.06% (inactive). Besides, the max response in assay [17] is 1.25% (inactive). In addition, the activity change % (negative = inhibition) in [9] was 4.13% (inactive).

Regarding `CCCCCC1CCC(=O)O1` (stereo not given), the Potency result in assay [1], in assay [2], in [20], in assay [6] and in [16] was “inactive” in each case. Further, the activation in [3] was -5.15% (inactive); in assay [10], 0.985% (inactive). In addition, the max response in assay [19] is 31.3%; in assay [5] it was -5.36%; in [7], -5.89%; in assay [8], 2.03% (inactive); in assay [14], 1.26% (inactive); in assay [15] it was -7.91% (inactive). Moreover, the max response in [17] was 2.69% (inactive). Moreover, the call in [18] was inactive.

Turning to `C[Si]1(C)O[Si](C)(C)O[Si](C)(C)O[Si](C)(C)O[Si](C)(C)O1`, the Potency result in [1], in assay [2], in [20], in assay [6], in assay [13] and in assay [16] was “inactive” each time. The activation in assay [3] was 5.87% (inactive); in assay [10] it was 1.25% (inactive); in assay [11], 0.106% (inactive). For the same compound, the max response in assay [19] was 5.15%; in [5], -18.1%; in assay [7], -10.4%; in assay [12] it was -3.04% (inactive); in assay [14], -13.9% (inactive); in assay [15], -11.9% (inactive). In addition, in assay [17], the max response is -3.44% (inactive). The compound was called inactive in assay [4] and in [18].

Turning to `O=[N+]([O-])c1ccc2c(c1)Cc1ccccc1-2`, the Potency entry in assay [1], in assay [2], in assay [20], in [6] and in assay [16] was “inactive” each time. Further, the activation in [3] was -0.149% (inactive); in assay [10], 4.31% (inactive); in assay [11] it was 0.842% (inactive). Moreover, the max response is 11.1% in [19]; -11.5% in assay [5]; -2.02% in assay [7]; -0.719% (inactive) in assay [12]; -13.8% (inactive) in [14]; -16.4% (inactive) in assay [15]. Besides, the max response in [17] is 5.85% (inactive). In [9], the activity change % (negative = inhibition) was -0.921% (inactive). For the same compound, in assay [18], the outcome was inactive.

As for `CCCCOCCOCCOC(C)=O`, the Potency result in [1], in assay [2], in [20], in [6], in [13] and in assay [16] was “inactive” throughout. In addition, the activation in assay [3] was -1.04% (inactive); in assay [10], -0.502% (inactive); in assay [11], -2.27% (inactive). Also, the max response in [19] was 11.1%; in assay [5], -16.2%; in assay [14], -1.74% (inactive); in [15] it was 5.77% (inactive); in assay [17], -2.22% (inactive). In addition, the compound was called inactive in assay [4] and in assay [18]. In addition, in assay [9], the activity change % (negative = inhibition) was -10.2% (inactive).
